Screening data: PubChem, several laboratories
Only some compounds are listed: those with a hit (about 1.5% of all), similar ones and a draw of the others.
FID counter = displaces DNA intercalator in HCV helicase counter-screen; DNA fluorescent intercalator displacement, fluorescence; inhibition, % at 7.9 µM; 290,000 tested, 0.17% active; AID 1845; in the data active means inhibition above about 37%;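 further: 0% = vehicle and 100% = reference compound; higher means more ethidium bromide displaced from hairpin DNA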
N-glyco inh = N-linked glycosylation inhibition; reporter increase, % at 12.5 µM; D54 ERlucT glycosylation luciferase reporter, 24 h; percent of 100 nM tunicamycin response; 360,000 tested, 0.23% active;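 active means mean luciferase reporter signal, scaled so untreated is 0 and the glycosylation-blocking control 100, at or above a set limit in every replicate; inconclusive means mean reaches the limit but not every replicate does; inactive means mean below the limit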;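 further: luciferase carries N-glycosylation sites so blocking glycosylation raises the light; 0% = median of neutral control wells and 100% = median of 100 nM tunicamycin wells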
RAD54 branch = RAD54 (human) branch migration inhibition | Q92698 | RAD54 Holliday junction branch migration, FAM/BHQ fluorescence | inhibition, % at 10.4 µM | 360,000 tested, 0.14% active;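 active means mean normalized replicate activity at least 40 and at least half of replicates scoring 40 or more; inconclusive means only one of the two criteria met; inactive means mean below 40 and under half of replicates reaching 40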;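 further: 0% = median of neutral control wells and 100% = median of positive control wells; inhibitors cause a drop in the FAM fluorescence signal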
RAD52 inh = RAD52 (human) annealing inhibition; P43351; recombinant RAD52 DNA annealing, FRET fluorescence; 360,000 tested, 0.46% active; AID 651710; inhibition, % at 18.7 µM;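 active means every replicate showing at least 50% inhibition; inconclusive means mean inhibition at least 50% but not in every replicate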
miR122 inh = blocks miR-122 activity in Huh7 sensor cells | Huh7 miR-122 Renilla luciferase sensor, 48 h; neutral wells = 0, positive control = 100 | activation (reporter increase), % at 12.5 µM | 340,000 tested, 0.3% active;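 active means mean replicate activation score at least 90 and every replicate individually at or above 90; inconclusive means only one of the two criteria met; inactive means neither criterion met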;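 further: higher luciferase means less miR-122 activity so hits act as miR-122 inhibitors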
CendR NRP1 mod = NRP-1/CendR interaction modulation; O14786; FAM-RPARPAR peptide binding to NRP-1, fluorescence polarization; inhibition, % at 25 µM; 360,000 tested, 0.85% active; AID 602438;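 active means inhibition or corrected inhibition above about 18%, plus a signal ratio from 0.5 to 1.5, limit read from the data, passing the limit was not always enough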
Target sequence (O14786 whole entry, looked up): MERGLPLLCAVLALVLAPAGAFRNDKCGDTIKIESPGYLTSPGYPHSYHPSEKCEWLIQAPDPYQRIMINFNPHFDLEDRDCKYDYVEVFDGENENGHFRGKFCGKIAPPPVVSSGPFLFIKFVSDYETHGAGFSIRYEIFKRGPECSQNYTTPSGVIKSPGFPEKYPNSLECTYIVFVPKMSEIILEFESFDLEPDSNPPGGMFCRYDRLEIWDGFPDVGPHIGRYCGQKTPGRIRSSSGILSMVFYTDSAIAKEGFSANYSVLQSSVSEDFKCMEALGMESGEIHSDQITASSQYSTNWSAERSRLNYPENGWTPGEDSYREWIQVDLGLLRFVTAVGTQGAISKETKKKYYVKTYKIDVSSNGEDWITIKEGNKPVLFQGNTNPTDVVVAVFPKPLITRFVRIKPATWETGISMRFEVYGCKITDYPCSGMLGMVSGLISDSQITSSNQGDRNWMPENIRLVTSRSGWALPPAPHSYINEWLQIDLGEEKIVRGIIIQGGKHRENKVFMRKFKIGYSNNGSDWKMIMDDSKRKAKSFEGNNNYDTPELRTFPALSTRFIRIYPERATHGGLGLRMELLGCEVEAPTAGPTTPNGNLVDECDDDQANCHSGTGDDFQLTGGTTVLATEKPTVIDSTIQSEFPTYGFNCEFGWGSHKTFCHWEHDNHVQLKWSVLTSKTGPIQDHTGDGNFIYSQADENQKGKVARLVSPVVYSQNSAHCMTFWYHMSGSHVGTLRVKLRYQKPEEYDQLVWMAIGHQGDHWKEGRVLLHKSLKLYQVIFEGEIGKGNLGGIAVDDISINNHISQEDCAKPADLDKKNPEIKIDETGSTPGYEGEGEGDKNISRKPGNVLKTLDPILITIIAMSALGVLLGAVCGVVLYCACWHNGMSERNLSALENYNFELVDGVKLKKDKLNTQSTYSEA
DNA binder FP = counter-screen for RAD52 inhibitors: DNA binding compounds; shares compounds with RAD52 inh; Salmon sperm DNA/acridine orange FP displacement; AC50, µM; 1,000 tested, 8% active;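 active means fitted half-maximal concentration for signal loss at or below twice the highest dose tested, in every separate run, actives reach about 64 µM in these data; inconclusive means runs disagree, or flat partial signal loss, or poor fit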
* hit, by the source's call; i = inactive; ? = inconclusive; . = no result given; ! = not active in a repeat; [ ] = dose if it differs, or a comment.

SMILES | FID counter | N-glyco inh | RAD54 branch | RAD52 inh | miR122 inh | CendR NRP1 mod | DNA binder FP
C[C@@H]1CN([C@H](C)CO)C(=O)c2cc(C3=CCCC3)cnc2O[C@H]1CN(C)C(=O)C1CC1 | . | . | . | . | 2[16.7 µM] | . | .
O=C(NCc1ccccc1)C1CCCN(C(=O)NCc2ccccc2)C1 (configuration not stated) | -16 | 2 | 1 | -3 | . | 12 | .
CCCN1CCN(CCCNC(=O)C2CCN(c3nnc(-n4c(C)ccc4C)s3)CC2)CC1 | -5 | 5 | -14 | 58* | 1 | -4 | i
Cc1cccn2c(=O)c3cc(C(=O)NCCN4CCOCC4)c(=N)n(Cc4ccc(F)cc4)c3nc12 | 14 | -20 | 38 | 44 | 11 | -3 | .
CNC[C@@H]1Oc2ccc(NC(=O)C3CCCCC3)cc2CC(=O)N([C@H](C)CO)C[C@@H]1C | . | . | 0 | 11 | -14[16.7 µM] | . | .
CCN(CC)CCNC(=O)c1cc(-c2ccco2)nc2ccccc12 | 10 | 2 | . | 78* | 6 | -7 | i
C[C@@H]1CCCCO[C@@H](CN(C)Cc2ccc(C(=O)O)cc2)[C@H](C)CN([C@H](C)CO)C(=O)c2cc(NS(=O)(=O)c3ccccc3)ccc2O1 | . | . | -3 | . | 9[16.7 µM] | . | .
O=C1CCCCC1 | . | -1 | -4 | 91* | -1 | -1 | i
CCCNC(=O)N1[C@H](CO)[C@H](c2ccc(-c3ccccc3)cc2)[C@@H]1CNC(C)=O | . | . | 3 | . | -36[16.7 µM] | . | .
CSc1ccc2c(c1)C(N1CCN(C)CC1)Cc1ccccc1S2 (configuration not stated) | 20 | 2 | 19 | 52* | -2 | -8 | i
Cc1ccc(C(=O)NNC(=O)C2CCN(Cc3ccccc3)CC2)cc1 | 2 | 1 | . | . | 9 | 6 | .
COc1ccc(S(=O)(=O)Nc2ccc3c(c2)CC(=O)N([C@@H](C)CO)C[C@@H](C)[C@@H](CN(C)C(=O)Nc2ccc(F)cc2)O3)cc1 | . | . | 9 | . | 18[16.7 µM] | . | .
C#CCOCCOCCOCCNc1nc(N2CCN(C(=O)[C@H]([C@@H](C)CC)n3cc([C@@H](N)CC(C)C)nn3)CC2)nc(N2CCN(C(=O)[C@H](Cc3ccc(O)cc3)n3cc([C@@H](N)C(C)CC)nn3)CC2)n1 (some centres not stated) | 35 | 0 | 18 | 26 | -4 | 11 | .
Nc1ccc2nc[nH]c2c1 | 10 | 9 | . | 85* | . | 11 | i
COc1ccc(OC)c2nc3c(C(=O)NCCN(C)C)cccc3nc12 | . | 91* | . | 105* | -10 | 3 | 4.7µM*
CCN(CC)CCNc1ccc(C)c2sc3ccc(O)cc3c(=O)c12 | . | 54* | . | 76* | -1 | -99 | 10µM*
COc1ccc(COc2ccc3c(C)cc(=O)oc3c2)cc1 | -19 | -3 | 11 | -6 | -8 | 2 | .
Cc1cc(C)cc(NC(=S)NCc2cccn2C)c1 | -5 | -3 | . | 65* | -1 | 0 | i
CN(C)CCNC(=O)c1cccc2nc3cccc(F)c3nc12 | . | -5 | . | 97* | . | -8 | 18µM*
CCN1CCN(c2nc(-c3ccccc3)nc3ccccc23)CC1 | 15 | 0 | 27 | . | 4 | -12 | .
CCN(CC)CCNC(=O)c1nn(-c2ccc(Cl)cc2)c2c1CCc1cc(OC)ccc1-2 | . | 2 | . | 66* | . | -6 | i
CCCC(=O)Nc1ccc2c(c1)C(=O)N(C)[C@H]1CC[C@H](CC(=O)NCC3CC3)O[C@H]1CO2 | . | . | -7 | -41 | -14[16.7 µM] | . | .
CCN1CCCC(OC(=O)c2cc(-c3ccc(C)cc3)nc3ccccc23)C1 (configuration not stated) | 38* | -7 | . | 57* | . | 5 | i
c1ccc(CNc2nc(N3CCOCC3)nc(N3CCOCC3)n2)cc1 | -21 | -4 | -6 | . | 6 | 1 | .
CCOC(=O)c1c(CSc2ccc(CC)cc2)oc2ccc(O)c(CN(C)C)c12 | 28 | 6 | 30 | 58* | -3 | 7 | i
SMILES | FID counter | N-glyco inh | RAD54 branch | RAD52 inh | miR122 inh | CendR NRP1 mod | DNA binder FP
O=C(NCCCN1CCCC1)c1ccc2c(c1)N(Cc1cccc(Cl)c1)C(=O)c1ccccc1S2=O (configuration not stated) | 18 | -8 | 4 | 67* | -3 | 11 | i
CCN(CC)CCOC(=O)c1ccc(N=CC2=C(O)CC(C)(C)CC2=O)cc1 | . | -2 | . | 71* | . | -16 | i
Cc1ccc(CN/C=C/C(=O)c2ccc(Br)cc2)cc1 | -4 | 1 | -20 | . | -5 | -6 | .
NC(=NCCCCCCN=C(N)/N=C(\N)Nc1ccc(Cl)cc1)/N=C(\N)Nc1ccc(Cl)cc1 | 59* | -10 | 59*! | 95* | -7 | 8 | i
COc1ccccc1N1CCN(C(=O)Cn2c(=O)[nH]c3ccsc3c2=O)CC1 | -6 | 0 | -3 | . | -17 | 11 | .
CN1CCN(c2cc3c(c4c2[nH]c2ccccc24)C(=O)CC(C)(C)C3)CC1 | 26 | 2 | 22 | 67* | -8 | -1 | i
NC(=NCc1ccc2c(c1)OCO2)NC(=O)c1ccccc1 | 23 | 1 | . | 51* | . | -4 | i
COc1cc2nc(N(CCCN(C)C)C(=O)c3ccc(S(=O)(=O)N(C)C4CCCCC4)cc3)sc2cc1OC | . | -4 | 23 | 45 | -2 | 11 | .
C=CCOC(=O)[C@@]12O[C@]3(COC[C@H](c4ccccc4)N3C1=O)[C@@H]1C(=O)N(c3ccccc3)C(=O)[C@@H]12 | . | . | . | 0 | . | . | .
Cc1ccc(C)n1-c1nnc(N2CCC(C(=O)N3CCN(C)CC3)CC2)s1 | 0 | 7 | 0 | 56* | -3 | 2 | i
CCOC(=O)c1c(CN(C)C)n(C)c2c(O)c(N=NC(N)=O)c3ccc(Br)cc3c12 | 24 | 28* | 58* | 101* | . | 13 | i
COc1ccc2nc3cc(Cl)ccc3c(Nc3ccc(O)c(CN4CCN(C)CC4)c3)c2c1 | . | -9 | . | 104* | -3 | 9 | 6.1µM*
CCCC(=O)Nc1ccc2c(c1)OC[C@@H](C)N(C(=O)c1ccccc1F)C[C@@H](C)[C@H](OC)CN(C)C2=O | . | . | . | . | 13[16.7 µM] | . | .
COCC#Cc1cnc2c(c1)C(=O)N([C@H](C)CO)C[C@@H](C)[C@H](CN(C)C(=O)c1cnccn1)O2 | . | . | 6 | -13 | 0[16.7 µM] | . | .
CN1CCN(C2Cc3ccccc3Sc3ccc(Cl)cc32)CC1 (configuration not stated) | . | -1 | 12 | 54* | -5 | -5 | i
O=C(NCc1ccco1)c1ccc(N2CCCCC2)c([N+](=O)[O-])c1 | -7 | -1 | 1 | . | 0 | 4 | .
CCOc1ccc(CCNS(=O)(=O)c2cn(C)cn2)cc1OCC | -19 | 1 | -11 | -4 | 1 | 7 | .
